Test results taken from article PMC4336329 (PLoS ONE, 2015).
Hit rate of the full screen: of about 310,000 compounds, about 14,000 (4.5%) showed an effect of 50% or more. The effect is printed as a negative number. The sample as a whole holds a higher share of strong results than the screen did.
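Note: peak tail current of the secondary pulse compared with the same well before compound.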

The molecules below were run against human ether-à-go-go-related gene (hERG) potassium channel (human, UniProt Q12809) (assay: primary screen, population patch clamp on CHO cells stably expressing hERG; higher = less effect of the substance).
Sequence of human ether-à-go-go-related gene (hERG) potassium channel (Q12809 whole entry, looked up): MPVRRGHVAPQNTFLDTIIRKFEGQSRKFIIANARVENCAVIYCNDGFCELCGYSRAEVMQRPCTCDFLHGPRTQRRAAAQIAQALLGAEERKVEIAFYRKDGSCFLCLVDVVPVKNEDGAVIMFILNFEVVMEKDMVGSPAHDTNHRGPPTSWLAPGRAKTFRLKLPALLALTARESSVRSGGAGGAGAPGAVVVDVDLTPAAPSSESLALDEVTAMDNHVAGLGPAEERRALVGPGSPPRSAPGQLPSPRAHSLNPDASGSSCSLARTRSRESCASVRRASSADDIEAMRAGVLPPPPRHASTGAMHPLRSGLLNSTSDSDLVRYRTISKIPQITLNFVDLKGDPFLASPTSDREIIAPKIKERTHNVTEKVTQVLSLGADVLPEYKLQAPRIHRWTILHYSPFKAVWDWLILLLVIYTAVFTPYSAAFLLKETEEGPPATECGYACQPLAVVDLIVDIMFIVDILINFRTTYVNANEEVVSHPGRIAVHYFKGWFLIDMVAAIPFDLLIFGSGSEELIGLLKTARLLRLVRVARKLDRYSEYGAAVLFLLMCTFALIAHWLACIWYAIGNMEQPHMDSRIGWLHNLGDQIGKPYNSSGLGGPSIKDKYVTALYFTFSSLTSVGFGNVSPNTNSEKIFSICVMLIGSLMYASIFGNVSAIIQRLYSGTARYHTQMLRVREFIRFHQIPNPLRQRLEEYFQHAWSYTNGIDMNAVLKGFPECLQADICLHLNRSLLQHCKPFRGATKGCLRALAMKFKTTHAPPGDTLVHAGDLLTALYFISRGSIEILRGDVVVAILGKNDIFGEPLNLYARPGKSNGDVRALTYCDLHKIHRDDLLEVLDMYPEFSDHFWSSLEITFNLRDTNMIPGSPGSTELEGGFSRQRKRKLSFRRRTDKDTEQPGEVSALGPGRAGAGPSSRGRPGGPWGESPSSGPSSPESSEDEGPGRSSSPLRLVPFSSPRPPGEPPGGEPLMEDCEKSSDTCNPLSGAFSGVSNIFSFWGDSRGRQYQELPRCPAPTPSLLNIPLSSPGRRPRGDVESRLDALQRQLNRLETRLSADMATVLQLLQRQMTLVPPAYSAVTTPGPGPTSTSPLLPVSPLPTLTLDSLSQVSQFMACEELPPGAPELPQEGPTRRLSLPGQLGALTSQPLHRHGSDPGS
For Cc1c(-c2cc(C(=O)O)no2)cnn1C, the “hERG current change (%, negative = inhibition) at 10uM” value was 32.4%.
COc1ccccc1Oc1coc2cc(OC(=O)N3CCOCC3)ccc2c1=O was tested, and the “hERG current change (%, negative = inhibition) at 10uM” value was -56.4%.
For CC1CCCCN1C(=O)Cc1ccc(Cl)cc1 (stereo not drawn), the “hERG current change (%, negative = inhibition) at 10uM” value was -11.1%.
In the case of CCN(CCCNC(=O)CC1Oc2ccc(C)cc2NC1=O)Cc1ccccc1 (stereo not drawn), the “hERG current change (%, negative = inhibition) at 10uM” value is reported as -61.5%.
With O=C(c1ccc2c(=O)n(C3CCCC3)c(=S)[nH]c2c1)N1CCN(C2CCCCC2)CC1 the “hERG current change (%, negative = inhibition) at 10uM” value was 6.5%.
Cc1sc2c(c1C)c(=O)n(-c1ccc(Cl)cc1)c(=O)n2Cc1cc(=O)n2ccccc2n1 was tested, and the “hERG current change (%, negative = inhibition) at 10uM” value was -36.4%.
In the case of Cc1ccc(C(=O)c2c3ccc([N+](=O)[O-])cc3[n+]([O-])n2CCC(N)=O)cc1, the “hERG current change (%, negative = inhibition) at 10uM” value is reported as -32.6%.
O=C(/C=C/c1ccccc1)NCCN1CCOCC1 was tested, and the “hERG current change (%, negative = inhibition) at 10uM” value was 20.6%.
In the case of Clc1ccc(OCCNCCc2ccccc2)cc1.O=C(O)C(=O)O, the “hERG current change (%, negative = inhibition) at 10uM” value is reported as -73.7%.
Cc1ccc(N2CC(C(=O)Nc3ccccc3C(=O)NC3CCCCC3)CC2=O)cc1C (stereo not drawn) was tested, and the “hERG current change (%, negative = inhibition) at 10uM” value was -17.9%.
For Cc1nn(-c2ccccc2)c(C)c1CN(C)C(=O)c1ccc(S(=O)(=O)NCc2ccco2)cc1, the “hERG current change (%, negative = inhibition) at 10uM” value was -21.2%.
For CC12C=CC3(O1)C(C(=O)N1CCCOC13)C2C(=O)O (stereo not drawn), the “hERG current change (%, negative = inhibition) at 10uM” value was -2.54%.
For Cc1ccc(C)c(N2CCN(C(=O)Cn3cccc3)CC2)c1, the “hERG current change (%, negative = inhibition) at 10uM” value was -19%.
COC(C(=O)Nc1ccc(F)c(F)c1)c1ccccc1 (stereo not drawn) was tested, and the “hERG current change (%, negative = inhibition) at 10uM” value was -13.7%.
With CC(=O)Nc1ccc(S(=O)(=O)/N=C2\SCCN2S(=O)(=O)c2ccc(NC(C)=O)cc2)cc1 the “hERG current change (%, negative = inhibition) at 10uM” value was -5.46%.
For COc1ccc(OC)c(N2CC(O)(c3ccccc3)[N+]3=C2SCCC3)c1.[Br-] (stereo not drawn), the “hERG current change (%, negative = inhibition) at 10uM” value was -72.6%.
With CCC(C)(C)NC(=O)c1ccc(Sc2nncn2C)c([N+](=O)[O-])c1 the “hERG current change (%, negative = inhibition) at 10uM” value was 3.37%.
O=C(O)C(=O)O.O=[N+]([O-])c1cccc(CN2CCN(Cc3ccc(Cl)cc3)CC2)c1 was tested, and the “hERG current change (%, negative = inhibition) at 10uM” value was -70.8%.
For COc1ccc([N+](=O)[O-])cc1N/C(=N/S(=O)(=O)c1ccccc1)c1ccccc1, the “hERG current change (%, negative = inhibition) at 10uM” value was -57.8%.
With COc1ccccc1N1CCN(CCCCN2C(=O)C3CCCCN3C2=O)CC1 (stereo not drawn) the “hERG current change (%, negative = inhibition) at 10uM” value was -12.8%.
In the case of COc1ccc(CCC(=O)Nc2nc3ccccc3[nH]2)cc1, the “hERG current change (%, negative = inhibition) at 10uM” value is reported as 14.3%.
In the case of Cc1nn(C(C)C(=O)NC2CCC(C)CC2)c(=O)c2nn(-c3ccccc3)c(C)c12 (stereo not drawn), the “hERG current change (%, negative = inhibition) at 10uM” value is reported as -28.3%.
With O=C(NC(=S)Nc1ccccc1N1CCCCC1)c1cccs1 the “hERG current change (%, negative = inhibition) at 10uM” value was 6.21%.
In the case of CC(=O)N1CCCc2ccccc21, the “hERG current change (%, negative = inhibition) at 10uM” value is reported as 15.5%.
For COCCn1c(-c2ccco2)nc2nc3ccccc3nc21, the “hERG current change (%, negative = inhibition) at 10uM” value was 2.99%.
With Cc1ccccc1-c1nnc(-c2ccccc2)o1 the “hERG current change (%, negative = inhibition) at 10uM” value was -6.58%.
With CCOC(=O)C1(CCOc2ccccc2)CCN(CC=C(C)C)CC1 the “hERG current change (%, negative = inhibition) at 10uM” value was -50.2%.
With NC(=O)NC(=O)COC(=O)c1cccc(S(=O)(=O)N2CCCCCC2)c1 the “hERG current change (%, negative = inhibition) at 10uM” value was -21.4%.
In the case of O=C(CC1SC(=O)N(Cc2ccc(Cl)cc2)C1=O)Nc1nccs1 (stereo not drawn), the “hERG current change (%, negative = inhibition) at 10uM” value is reported as -4.51%.
In the case of CCc1nc2ccccc2n1CCC(=O)O.Cl, the “hERG current change (%, negative = inhibition) at 10uM” value is reported as -5.88%.
With CC(=O)n1cc([C@H]2C=C(C(=O)Nc3ccccc3)O[C@@H](OCCCCO)C2)c2ccccc21 the “hERG current change (%, negative = inhibition) at 10uM” value was -25%.
In the case of Cc1ccc(C(=O)NCCC(=O)NCc2ccco2)cc1, the “hERG current change (%, negative = inhibition) at 10uM” value is reported as 9.59%.
For Cc1cccc(N2CCN(C(=O)COc3cccc4c3OC(C)(C)C4)CC2)c1C, the “hERG current change (%, negative = inhibition) at 10uM” value was -2.16%.
With CCCOc1ccc(OCCN2CCCC(C)C2)cc1.O=C(O)C(=O)O (stereo not drawn) the “hERG current change (%, negative = inhibition) at 10uM” value was -52.2%.
For Cc1ccc2oc(C(=O)NCC(c3ccco3)N(C)C)c(C)c2c1 (stereo not drawn), the “hERG current change (%, negative = inhibition) at 10uM” value was -8.52%.
In the case of NS(=O)(=O)c1cccnc1Nc1cccc(Cl)c1, the “hERG current change (%, negative = inhibition) at 10uM” value is reported as 11.8%.
CC(C)(C)n1cnc2cc(NCc3ccc(Br)cc3)ccc21 was tested, and the “hERG current change (%, negative = inhibition) at 10uM” value was -69.2%.
With CN(CCOc1ccc(Cl)cc1)CC(=O)Nc1ccc(OC(F)(F)F)cc1 the “hERG current change (%, negative = inhibition) at 10uM” value was 8.27%.
In the case of CCCCOc1ccc(/C(O)=C2/C(=O)C(=O)N(CCCOC)C2c2ccncc2)cc1 (stereo not drawn), the “hERG current change (%, negative = inhibition) at 10uM” value is reported as 18.2%.
For O=C(CCN1C(=O)c2ccccc2C1=O)C1=NN[C@@H]2C(=O)N(c3ccc(F)cc3)C(=O)[C@H]12, the “hERG current change (%, negative = inhibition) at 10uM” value was -5.4%.
With O=C(NCC1CC1)Nc1ccccc1F the “hERG current change (%, negative = inhibition) at 10uM” value was 18.8%.
For OCCCc1nc2ccccc2n1CCOc1ccccc1, the “hERG current change (%, negative = inhibition) at 10uM” value was -5.7%.
For Cc1ccc(CNCC2CCCO2)o1 (stereo not drawn), the “hERG current change (%, negative = inhibition) at 10uM” value was 7.37%.
CC(=O)Nc1ccc(N2C(=O)C3C4CC(=O)C(c5ccccc54)C3C2=O)cc1 (stereo not drawn) was tested, and the “hERG current change (%, negative = inhibition) at 10uM” value was 7.32%.
O=C1C=C(NCc2ccco2)CCC1 was tested, and the “hERG current change (%, negative = inhibition) at 10uM” value was 16.7%.
In the case of COc1cc(NC(=O)c2cc(C(C)C)on2)c(OC)cc1Cl, the “hERG current change (%, negative = inhibition) at 10uM” value is reported as 3.16%.
With CC(=O)c1c(C)[nH]c(C(=O)COc2ccc3c(C)cc(=O)oc3c2)c1C the “hERG current change (%, negative = inhibition) at 10uM” value was 7.54%.
O=c1c2c3c(sc2n(CCN2CCOCC2)c(=O)n1Cc1ccco1)CCCCC3 was tested, and the “hERG current change (%, negative = inhibition) at 10uM” value was -44.3%.
With Cc1cc(C)cc(C(=O)Nc2ccncc2)c1 the “hERG current change (%, negative = inhibition) at 10uM” value was 7.83%.
In the case of CC[N+](CC)(CC#Cc1ccccc1)CC(=O)c1ccc(Cl)cc1, the “hERG current change (%, negative = inhibition) at 10uM” value is reported as -60.3%.
O=[N+]([O-])c1ccc(N2CCN(c3ccccc3)CC2)cc1 was tested, and the “hERG current change (%, negative = inhibition) at 10uM” value was 4.77%.
With O=C(CCc1nnc(-c2ccc3c(c2)OCO3)o1)N1CCC(c2ccc(F)cc2)C1 (stereo not drawn) the “hERG current change (%, negative = inhibition) at 10uM” value was -56%.
For COc1ccc(NC2=CC(=O)CC(C)(C)C2)cc1, the “hERG current change (%, negative = inhibition) at 10uM” value was 7.6%.
In the case of Clc1ccc(CNc2ncccn2)cc1, the “hERG current change (%, negative = inhibition) at 10uM” value is reported as 13.5%.
